Compound activity (PubChem)
The full list was thinned out, with hits kept by preference.
Methyltransferases = Primary Screen for Target Class Profiling of Small Molecule Inhibitors of Methyltransferases | actives 3.9% (n = 25,000) | AID 1745853, 2022 | calls only at 40 µM | purified enzyme, MTase-Glo SAH luminescence; hits give low values; call rule not given here
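Each enzyme was assayed with SAM and its substrate. SAH formation detected by MTase-Glo luminescence; single-point 40 uM screen[…].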
Calls only; . = inactive; + = active, no number.

SMILES	Methyltransferases
COc1ccc(NC(=O)c2cc3c(s2)CN(C2CCCC2)C3)c(OC)c1	.
Cc1cccc(NC(=O)CSc2nnc3n(CC(C)C)c(=O)c4ccc(Cl)cc4n23)c1	.
O=C(CCc1nnc2n(CCc3ccccc3)c(=O)c3ccccc3n12)N1CCN(c2ccccn2)CC1	.
Cc1cc(NC(=O)NCCN2CCC(O)(Cc3ccccc3)CC2)c2ccccc2n1	+
Cc1ccc(NC(=O)CSc2nnc3n(CCC(C)C)c(=O)c4ccccc4n23)cc1C	.
CCCn1c(=O)c2ccc(C(=O)NC3CCCCC3)cc2n2c(=O)n(Cc3cccc(F)c3)nc12	.
Cc1noc2c(Nc3ccc(C(N)=O)cc3)cc(-c3ccsc3)nc12	.
O=C(Nc1cc2cc[nH]c2cn1)c1ccccc1	+
CCCN1C(=O)c2cc3sccc3n2CC1(C)C(=O)NC1CCCCCCC1 (stereo unspecified)	.
Cc1c[nH]c2ncnc(N3CCC(CN)(C(=O)Nc4cccc(OC(=O)N(C)C)c4)CC3)c12	+
COc1cc2c(cc1OC)CN(CCc1ccc(NC(=O)c3cccc4c(=O)c5cccc(OC)c5[nH]c34)cc1)CC2	+
CCCCNC(=O)C(C)n1ccc2cc(S(=O)(=O)N3CCCC3)ccc21 (stereo unspecified)	.
COc1ccc(OC)c2c1cc1n2CC(C)(C(=O)NC2CCCCC2)N(CCC(C)C)C1=O (stereo unspecified)	.
COc1cccc(NC(=O)Cn2c(=O)oc3cc(S(=O)(=O)N4CCCCC4C)ccc32)c1 (stereo unspecified)	+
CCc1cc2c(cc3n2CC(C)(C(=O)NC2CCCCC2)N(Cc2ccccc2F)C3=O)s1 (stereo unspecified)	.
CC(C)OCCCn1c(=O)c2ccccc2n2c(=O)n(Cc3ccccc3)nc12	.
O=C(c1cccc([N+](=O)[O-])c1)N1CCc2c(c3ccccc3n2CC2CC2)C1	.
O=C1c2cc(N3CCOCC3)nc(-c3cccc(CO)c3)c2CN1c1ccccc1	.
COc1ccc(OC)c2c1cc1n2CC(C)(C(=O)NC2CCCCCC2)N(Cc2cccnc2)C1=O (stereo unspecified)	.
CC1(C)CCC(C)(C)c2cc([C@@H](O)C(=O)Nc3ccc(C(=O)O)cc3F)ccc21	.
Cc1ccc(CN2C(=O)CSc3c(c4ccccc4n3C)C2C(=O)NCc2ccccc2)cc1 (stereo unspecified)	.
CCCn1c(=O)c2ccc(C(=O)NC(C)C)cc2n2c(SCC(=O)Nc3ccc(CC)cc3)nnc12	.
Cc1ccc(CN2CCN(Cc3ccc(=O)n(C)c3)CC2)cc1	.
Cc1ccc([N+](=O)[O-])cc1S(=O)(=O)N(C)/N=C/c1cnc2ccc(Br)cn12	+
Cc1ccccc1N1C(=O)c2cc3occc3n2CC1(C)C(=O)NC1CCCCCC1 (stereo unspecified)	.
SMILES	Methyltransferases
COc1ccc(CNc2nc3c(S(=O)(=O)c4ccc(Cl)cc4)nnn3c3ccccc23)cc1	.
CCc1nc(-c2cccc(C)c2)c(-c2ccnc(NC(=O)c3ccccc3)c2)s1	.
COC(=O)c1ccc([C@@H]2Nc3ccc(OC)cc3[C@@H]3C=CC[C@@H]32)cc1	.
CCn1cc(CNc2ccc(-c3ccccc3OC)nn2)cn1	.
CCOC(=O)c1cc2n(n1)CC(C)(C(=O)NCc1ccccc1)N(c1cccc(SC)c1)C2=O (stereo unspecified)	.
CC1(C(=O)Nc2ccccc2)CN(Cc2ccccc2)Cc2ccc(N3CCOCC3)nc21 (stereo unspecified)	.
OC[C@H]1O[C@@H](n2cnc3cncnc32)[C@H](O)[C@@H]1O	+
Cc1cc(C)cc(Nc2nc(C)cc(=O)n2CC(=O)Nc2cccc(C(F)(F)F)c2)c1	.
COc1cccc(CN2C(=O)c3cc4occc4n3CC2(C)C(=O)NC2CCCCCCC2)c1OC (stereo unspecified)	.
COc1ccc(C(=O)N[C@@H]2CN(C(=O)Nc3cccc(C(F)(F)F)c3)CCC[C@H]2O)cc1	.
